Source: PubChem BioAssay

target: Torsin-1A (Homo sapiens) (UniProt O14656); experiment: torsin A binders from cell lysate, primary screen, small-molecule microarray, wild-type, 635/667 nm (AID 1149); details: COS7 hTOR1A-WT lysate, 635 nm fluorescence, higher = more signal
Sequence (O14656 whole entry, looked up): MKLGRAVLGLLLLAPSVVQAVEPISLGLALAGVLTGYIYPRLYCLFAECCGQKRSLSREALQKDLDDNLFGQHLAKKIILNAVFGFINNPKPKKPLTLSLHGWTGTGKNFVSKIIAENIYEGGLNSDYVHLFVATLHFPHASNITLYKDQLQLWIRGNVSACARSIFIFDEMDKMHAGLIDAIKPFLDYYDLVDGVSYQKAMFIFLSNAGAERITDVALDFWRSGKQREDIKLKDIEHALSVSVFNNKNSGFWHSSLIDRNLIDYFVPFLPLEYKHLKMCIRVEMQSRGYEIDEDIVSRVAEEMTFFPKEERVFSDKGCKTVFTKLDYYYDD

In order of rising composite z-score:
1. O=C1C2C=CC(C(O)c3ccco3)N(Nc3ccccc3)C2C(=O)N1c1ccccc1 (stereo not drawn)  -1.16
2. CCOC(=O)C[C@H]1[C@H](OC(=O)c2ccc(-c3ccccc3)cc2)[C@@H](NC(=O)Cc2ccc(OC)cc2)c2cc(OCCCO)ccc2N1C(=O)Cc1ccc(OC)cc1  -0.305
3. COC(=O)C(CC#Cc1ccc2c(c1)[C@]1(C(=O)N2)[C@H](c2ccc(OCCO)cc2)N2[C@H](c3ccccc3)[C@H](c3ccccc3)OC(=O)[C@H]2[C@@H]1C(=O)N1CCN(c2ncccn2)CC1)C(=O)OC  0.272
4. CCOC(=O)C1=CC[C@@H](c2ccccc2)N(S(=O)(=O)c2ccc(C)cc2)[C@H]1c1cccc(OC)c1  0.4
5. CN1C=C(C(=O)OCCS(C)(=O)=O)C(C(=O)OCCS(C)(=O)=O)=CC(c2ccc(CO)cc2)=CC1c1cccs1 (stereo not drawn)  0.579

target: Torsin-1A (Homo sapiens) (UniProt O14656); experiment: small-molecule binders of mutant TOR1A in lysate, primary screen, cell lysate, small-molecule microarray, COS7 lysate, 635/667 nm fluorescence (AID 1150); details: COS7 hTOR1A mutant lysate, 635 nm fluorescence, higher = more signal;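 further: score pools 667 nm emission and signal to noise measuring lysate protein binding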

In order of rising composite z-score:
1. COc1ccc([Si](C)(C)[C@@H]2[C@@H](CCn3cc([C@H](O)c4ccccc4)nn3)O[C@]3(C(=O)N(Cc4cccc(N5C(=O)c6cccc7cccc5c67)c4)c4ccccc43)[C@H]2C)cc1  -0.526
2. Cc1cccc([C@H]2C[C@H]3C(I)=C[C@@H]2C(=O)[C@]32CO2)c1  -0.481
3. C=CCC(OC(C)=O)[C@@H]1[C@@H](N(Cc2cccc3ccccc23)C(=O)c2cccc3ccccc23)c2cc(OCCCO)ccc2N1C(=O)c1ccc2ccccc2c1 (stereo partly drawn)  -0.252
4. COC(=O)[C@@]1(Cc2ccc(F)cc2)[C@H]2c3cc(C(=O)N(C)C)n(Cc4c(CO)[nH]cc(C)c4=O)c3C[C@H]2CN1C(=O)c1ccccc1  -0.134
5. C=C[C@H](C)[C@H](OC(=O)Nc1ccc(OC)cc1)c1ccc(OCCO)cc1  0.0508
6. O=C1C2C=CC(C(O)C=Cc3ccc([N+](=O)[O-])cc3)N(Nc3ccccc3)C2C(=O)N1c1ccccc1 (stereo not drawn)  0.0565
7. COc1cc2c(cc1O)C(c1ccc(CN3CCCC3)cc1)N(C)CC2 (stereo not drawn)  0.081
8. CC(=O)NCCCC[C@@H]1NC(=O)[C@H]2C[C@@H](C(=O)NCCCCCNC(=O)CS)[C@@H](c3cccc(OCCO)c3)N2C1=O  0.092
9. CCCCCN1CC=CC23O[C@@H]4/C=C\CCC(C)OC(=O)C4[C@H]2C(=O)N(CCCCCCO)[C@@H]3C1=O (stereo partly drawn)  0.109
10. C=C(/C(=C/C[C@@H](OC(=O)c1ccncc1)c1cccc(OCCO)c1)c1cnc2ccccc2c1)C(C)C  0.128
11. Cc1ccc(N2C(=O)c3ccccc3[C@](C)(C(=O)NCc3ccccc3)[C@@H]2c2ccc(CO)cc2)nc1  0.185
12. Cc1ccccc1C(O)C1C=CC2C(=O)NC(=O)C2N1Nc1ccc(Cl)cc1Cl (stereo not drawn)  0.244
13. CCOC(=O)C[C@H]1[C@H](OC(=O)c2ccc(C(=O)c3ccccc3)cc2)[C@@H](NC(=O)CC(C)C)c2cc(OCCCO)ccc2N1C(=O)Cc1ccc(OC)cc1  0.498
14. Cc1ccccc1C(O)C1C=CC2C(=O)N(c3ccccc3)C(=O)C2N1Nc1ccc([N+](=O)[O-])cc1 (stereo not drawn)  0.593
15. C=C[C@@H](OC)[C@H](OC(=O)Nc1ccc(SC)cc1)c1ccc(OCCO)cc1  0.8
16. COc1cc(NN2C(C(O)c3cc(OC)c(OC)c(OC)c3)C=CC3C(=O)N(c4ccccc4)C(=O)C32)cc(OC)c1OC (stereo not drawn)  0.816
17. CC(C)(C)OC(=O)CC[C@]1(C(=O)N2CCCCC2)COC(c2ccc(OCCCO)cc2)=N1  0.967
18. COC(=O)[C@@]1(Cc2ccccc2)[C@H]2c3cc(C(=O)N4CCCC4)n(CCSCCO)c3C[C@H]2CN1C(=O)c1ccccc1  0.989
19. C=C[C@@H](C)[C@@H](OC(=O)Nc1ccc(SC)cc1)c1ccc(OCCO)cc1  1.04
20. COCCOC(=O)N1C(=O)[C@@]2(c3cc(C#CC4=CCCCC4)ccc31)[C@H](c1ccc(O)cc1)N1[C@H](c3ccccc3)[C@H](c3ccccc3)OC(=O)[C@H]1[C@@H]2C(=O)NC[C@H](O)c1ccccc1  1.29
21. COCCOC(=O)N1C(=O)[C@@]2(c3ccccc31)[C@H](c1ccccc1OCCO)N1[C@H](c3ccccc3)[C@H](c3ccccc3)OC(=O)[C@H]1[C@@H]2C(=O)N1CCCCCCC1  2.39
22. CN(C)CCCCCCNC(=O)[C@@H]1C[C@@H]2C(=O)N[C@@H](CCCCN)C(=O)N2[C@@H]1c1ccc(O)cc1  3.21
23. COCCOC(=O)N1C(=O)[C@@]2(c3ccccc31)[C@H](c1ccc(OCCO)cc1)N1[C@H](c3ccccc3)[C@H](c3ccccc3)OC(=O)[C@H]1[C@@H]2C(=O)N1CCCCCCC1  3.68
